Assay results taken from PubChem BioAssay (Tox21).
Results filed as inconclusive are left out. The source made the active and inactive calls. Unless noted, calls come from the whole dose curve; as a rule, active = well fitted curve in the direction sought with a large enough effect in the repeat runs; inconclusive = weak or mixed curves; inactive = no such curve, though single readings can be large; an effect the other way counts as inactive or inconclusive. Positions of bridges follow the written chain, without caps; N, C: chain ends. Non-standard residues stand in square brackets, D forms with d. Residues, ends and D or L forms follow the SMILES beside them. hArg = N=C(N)NCCCC[C@H](N)C(=O)O; Mpa = O=C(O)CCS

Key:
[1] = qHTS assay to identify small molecule agonists of the peroxisome proliferator-activated receptor delta (PPARd) signaling pathway - cell viability counter screen (AID 743211); note: nearly all actives have a fitted effect of over 55% in size
Outline: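 Luminescent ATP viability assay (CellTiter-Glo, 30 min RT) in UAS-bla HEK293H cells carrying the PPAR delta reporter construct, 3000 cells/well, after a 17 h compound treatment at 37 C.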

[2] = biological target: Peroxisome proliferator-activated receptor delta (Homo sapiens) (UniProt Q03181); experiment: qHTS assay to identify small molecule agonists of the peroxisome proliferator-activated receptor delta (PPARd) signaling pathway (AID 743212; calls by dose curve)
Outline: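 GeneBLAzer PPARd UAS-bla HEK293H cells (beta-lactamase reporter under UAS control), plated and rested 5 h at 37 C, then exposed to compounds in DMSO at 37 C; LiveBLAzer B/G FRET substrate added, 2 h room temperature, fluorescence read.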

[3] = qHTS assay to identify small molecule antagonists of the peroxisome proliferator-activated receptor delta (PPARd) signaling pathway - cell viability counter screen (AID 743213); note: nearly all actives have a fitted effect of over 50% in size
Outline: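 Agonist-stimulated (L165041, 300 nM final) HEK293H PPARd UAS-bla cells are exposed to compounds for 17 h at 37 C, and ATP-based luminescence (CellTiter-Glo) from the same wells reports cytotoxicity.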

[4] = biological target: Peroxisome proliferator-activated receptor delta (Homo sapiens) (UniProt Q03181); experiment: qHTS assay to identify small molecule antagonists of the peroxisome proliferator-activated receptor delta (PPARd) signaling pathway (AID 743215; active = well fitted inhibition curve with a large enough effect in the signal ratio in the repeat runs, not every such curve was filed as active; the % refers to the signal ratio; note: series mostly up to about 62 µM)
Outline: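 Antagonist-mode beta-lactamase reporter screen: HEK293H cells with UAS-bla under PPARd control, stimulated by 300 nM L165041 (final) alongside test compound for 17 h at 37 C, then FRET fluorescence after 2 h substrate incubation.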

[5] = qHTS assay to identify small molecule antagonists of the farnesoid-X-receptor (FXR) signaling pathway - cell viability counter screen (AID 743221; active = well fitted cell-killing curve with a large enough effect in the repeat runs, not every such curve was filed as active; note: nearly all actives have a fitted effect of over 50% in size)
Outline: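 In GeneBLAzer FXR-UAS-bla HEK 293T cells stimulated with 50 uM chenodeoxycholic acid (final), compounds acted for 16 h at 37 C. Viability was assessed afterwards by CellTiter-Glo luminescence.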

[6] = biological target: Vitamin D3 receptor (Homo sapiens) (UniProt P11473); experiment: qHTS assay to identify small molecule agonists of the vitamin D receptor (VDR) signaling pathway (AID 743222; calls by dose curve)
Outline: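 Agonist activity measured in VDR-bla reporter cells. Exposure 16 h, 37C, 5% CO2; detection by B/G FRET substrate, 2 h RT.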

[7] = biological target: Vitamin D3 receptor (Homo sapiens) (UniProt P11473); experiment: qHTS assay to identify small molecule antagonists of the vitamin D receptor (VDR) signaling pathway (AID 743223; active = well fitted inhibition curve with a large enough effect in the signal ratio in the repeat runs, not every such curve was filed as active; the % refers to the signal ratio)
Outline: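 Agonist 1alpha,25-dihydroxyvitamin D3 (3 nM in well) was added with each compound to VDR-bla cells preincubated 4 h. Cells stood 16 h at 37C, then FRET substrate 2 h at room temperature; fluorescence intensity recorded.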

[8] = biological target: Bile acid receptor (Homo sapiens) (UniProt Q96RI1); experiment: qHTS assay to identify small molecule antagonists of the farnesoid-X-receptor (FXR) signaling pathway (AID 743217; active = well fitted inhibition curve with a large enough effect in the signal ratio in the repeat runs, not every such curve was filed as active; the % refers to the signal ratio)
Outline: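 Beta-lactamase reporter under UAS control in HEK 293T cells; compound exposure 16 h at 37 °C in the presence of chenodeoxycholic acid (50 uM final); signal from B/G FRET substrate after 2 h at room temperature.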

[9] = qHTS assay to identify small molecule agonists of the farnesoid-X-receptor (FXR) signaling pathway - cell viability counter screen (AID 743218); note: nearly all actives have a fitted effect of over 45% in size
Outline: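 In GeneBLAzer FXR-UAS-bla HEK 293T cells, compounds act for 16 h at 37 C. Cell viability is then scored in the reporter wells by CellTiter-Glo, 30 min at RT, luminescence.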

[10] = biological target: Bile acid receptor (Homo sapiens) (UniProt Q96RI1); experiment: qHTS assay to identify small molecule agonists of the farnesoid-X-receptor (FXR) signaling pathway (AID 743220; active = well fitted activation curve with a large enough effect in the signal ratio in the repeat runs, not every such curve was filed as active; the % refers to the signal ratio)
Outline: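 Beta-lactamase reporter under UAS control in GeneBLAzer FXR HEK 293T cells (5000/well) measured with LiveBLAzer FRET substrate after 2 h at room temperature. Compound exposure lasted 16 h at 37C.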
% is set by controls: 0 for no effect and ±100 for the full control effect.

Peroxisome proliferator-activated receptor delta (Homo sapiens), sequence (Q03181 whole entry, looked up): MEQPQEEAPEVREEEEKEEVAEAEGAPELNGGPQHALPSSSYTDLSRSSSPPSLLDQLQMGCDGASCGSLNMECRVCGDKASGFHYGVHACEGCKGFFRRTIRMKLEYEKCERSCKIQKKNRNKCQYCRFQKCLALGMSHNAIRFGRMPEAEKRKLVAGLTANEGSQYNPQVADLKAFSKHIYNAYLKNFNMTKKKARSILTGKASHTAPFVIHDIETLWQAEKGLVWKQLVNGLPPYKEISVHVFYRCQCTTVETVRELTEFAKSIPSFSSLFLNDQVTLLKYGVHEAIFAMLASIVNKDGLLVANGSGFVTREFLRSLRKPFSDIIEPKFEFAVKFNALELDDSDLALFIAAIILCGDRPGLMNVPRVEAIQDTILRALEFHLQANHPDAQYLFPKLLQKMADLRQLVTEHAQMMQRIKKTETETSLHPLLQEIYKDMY
Vitamin D3 receptor (Homo sapiens), sequence (P11473 whole entry, looked up): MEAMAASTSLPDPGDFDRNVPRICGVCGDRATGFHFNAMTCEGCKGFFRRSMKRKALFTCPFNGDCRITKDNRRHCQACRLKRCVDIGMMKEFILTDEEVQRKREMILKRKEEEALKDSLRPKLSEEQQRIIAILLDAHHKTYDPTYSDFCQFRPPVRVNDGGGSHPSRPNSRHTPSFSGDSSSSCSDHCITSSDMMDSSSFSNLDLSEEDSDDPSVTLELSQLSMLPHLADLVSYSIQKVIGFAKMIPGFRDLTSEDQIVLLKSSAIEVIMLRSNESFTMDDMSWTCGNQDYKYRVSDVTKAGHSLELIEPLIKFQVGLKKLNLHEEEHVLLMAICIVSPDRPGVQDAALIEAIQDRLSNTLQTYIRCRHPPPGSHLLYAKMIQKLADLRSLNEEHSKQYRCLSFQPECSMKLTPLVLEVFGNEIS
Bile acid receptor (Homo sapiens), sequence (Q96RI1 whole entry, looked up): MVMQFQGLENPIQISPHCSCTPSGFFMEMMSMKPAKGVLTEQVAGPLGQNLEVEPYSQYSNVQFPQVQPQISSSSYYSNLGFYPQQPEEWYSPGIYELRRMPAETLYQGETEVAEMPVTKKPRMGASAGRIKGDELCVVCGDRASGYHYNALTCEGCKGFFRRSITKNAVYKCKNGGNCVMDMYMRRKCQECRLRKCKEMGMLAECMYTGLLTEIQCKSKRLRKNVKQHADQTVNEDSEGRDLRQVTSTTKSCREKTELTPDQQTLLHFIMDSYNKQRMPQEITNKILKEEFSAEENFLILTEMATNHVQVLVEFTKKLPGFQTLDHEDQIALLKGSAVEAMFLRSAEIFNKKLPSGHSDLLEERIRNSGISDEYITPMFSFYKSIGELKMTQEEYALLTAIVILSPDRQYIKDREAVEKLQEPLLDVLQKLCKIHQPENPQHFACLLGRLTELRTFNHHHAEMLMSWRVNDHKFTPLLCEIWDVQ

NCCOCCN
inactive: outcome [1] | outcome [2] | outcome [3] | outcome [4] | outcome [5] | outcome [6] | outcome [7]

CC(=O)Nc1ccc(OC(=O)c2ccccc2OC(C)=O)cc1
inactive: outcome [1] | outcome [2] | outcome [3] | outcome [4] | outcome [5] | outcome [6] | outcome [7]

O=S(=O)(O)c1ccc2c(N=Nc3ccc(S(=O)(=O)O)c4ccccc34)c(O)c(S(=O)(=O)O)cc2c1
inactive: activity change, negative = cytotoxicity [1] 3.44% [at 5.95 µM] | activation [2] 0.0676% [at 5.95 µM] | ratio activity, negative = inhibition [4] 7.03% [at 6.26 µM] | activity change, negative = inhibition [8] -1.36% [at 5.95 µM] | viability change, negative = cytotoxic [9] 1.45% [at 5.95 µM] | activation [10] -0.449% [at 5.95 µM] | activity change, negative = cytotoxicity [5] -3.15% [at 5.95 µM] | activation [6] -5.96% [at 6.01 µM] | activity change, negative = inhibition [7] 8.98% [at 6.95 µM]

C=CC(=O)CCCCC
inactive: outcome [1] | outcome [2] | outcome [3] | outcome [9] | outcome [5]

CCn1cc(C(=O)O)c(=O)c2cnc(N3CCCC3)nc21
inactive: activity change, negative = cytotoxicity [1] 3.01% [at 13.2 µM] | activation [2] -4.9% [at 13.2 µM] | ratio activity, negative = inhibition [4] -14.6% [at 13.7 µM] | activity change, negative = inhibition [8] 6.21% [at 13.2 µM] | viability change, negative = cytotoxic [9] -3.43% [at 13.2 µM] | activity change, negative = cytotoxicity [5] -0.638% [at 13.2 µM]

CN1C[C@@H]2C[C@H]1CN2c1cc2c(cc1F)c(=O)c(C(=O)O)cn2C1CC1
inactive: outcome [1] | outcome [2] | outcome [4] | outcome [8] | outcome [9] | outcome [5] | outcome [6] | outcome [7]

CC1=C(C(=O)O)N2C(=O)[C@@H](NC(=O)[C@H](N)c3ccccc3)[C@H]2SC1
inactive: outcome [1] | outcome [2] | outcome [3] | outcome [5] | outcome [6] | outcome [7]

COc1ccc(CCO)cc1
inactive: outcome [1] | outcome [2] | outcome [3] | outcome [4] | outcome [5] | outcome [6] | outcome [7]

O=C(O)CONC(=O)c1ccccc1
inactive: outcome [1] | outcome [2] | outcome [4] | outcome [8] | outcome [9] | outcome [10] | outcome [5] | outcome [6]

CCCCCCCCCOC(=O)c1ccccc1C(=O)OCCCCCCCCC
inactive: outcome [1] | outcome [2] | outcome [4] | outcome [8] | outcome [9] | outcome [10] | outcome [5] | outcome [6] | outcome [7]

Cc1ccc(C(C)NC(=O)[C@@H](NC(=O)OC(C)C)C(C)C)cc1 (stereo partly drawn)
inactive: outcome [1] | outcome [2] | outcome [3] | outcome [8] | outcome [5]

O=C(NCN1CCOCC1)c1cnccn1
inactive: outcome [1] | outcome [2] | outcome [3] | outcome [4] | outcome [5] | outcome [6]

O=C(O)[C@H](O)c1ccccc1
inactive: outcome [1] | outcome [2] | outcome [4] | outcome [8] | outcome [9] | outcome [10] | outcome [5] | outcome [6] | outcome [7]

C=CCOC(=O)CCCCCC
inactive: outcome [1] | outcome [2] | outcome [3] | outcome [9] | outcome [6] | outcome [7]

Cc1ccnc(N)c1
inactive: outcome [1] | outcome [2] | outcome [4] | outcome [8] | outcome [9] | outcome [10] | outcome [5]

OCC1(CO)COCOC1
inactive: outcome [1] | outcome [2] | outcome [4] | outcome [8] | outcome [9] | outcome [10] | outcome [5]

CC(CO)(CO)CO
inactive: outcome [1] | outcome [2] | outcome [3] | outcome [9] | outcome [5] | outcome [6] | outcome [7]

CCCCCCCCCOC(=O)CCCCC(=O)OCCCCCCC
inactive: outcome [1] | outcome [2] | outcome [3] | outcome [9] | outcome [5] | outcome [6]

CCOc1cccc(N)c1
inactive: outcome [1] | outcome [2] | outcome [3] | outcome [4] | outcome [5] | outcome [6] | outcome [7]

CCC(C)C(C)=O (stereo not drawn)
inactive: outcome [1] | outcome [2] | outcome [3] | outcome [9] | outcome [5] | outcome [6] | outcome [7]

CC(=O)C1C(=O)C=C(C)OC1=O (stereo not drawn)
inactive: outcome [1] | outcome [2] | outcome [3] | outcome [8] | outcome [9] | outcome [10] | outcome [5] | outcome [6] | outcome [7]

NC(=O)[C@@H]1CSSCCC(=O)N[C@@H](CCCCN=C(N)N)C(=O)NCC(=O)N[C@@H](CC(=O)O)C(=O)N[C@@H](Cc2c[nH]c3ccccc23)C(=O)N2CCC[C@H]2C(=O)N1 ([Mpa][hArg]GDWPC-NH2; disulfide 1-7)
inactive: outcome [1] | outcome [2] | outcome [3] | outcome [8] | outcome [5] | outcome [6] | outcome [7]

CC(C)[C@H]1CC[C@H](C)C[C@@H]1O
inactive: outcome [1] | outcome [2] | outcome [3] | outcome [8] | outcome [9] | outcome [10] | outcome [5] | outcome [6] | outcome [7]

CC(C)NC(=O)c1ccc(C=O)cc1
inactive: outcome [1] | outcome [2] | outcome [3] | outcome [4] | outcome [5] | outcome [6] | outcome [7]

O=Cc1cc2ccccc2o1
inactive: outcome [1] | outcome [2] | outcome [4] | outcome [9] | outcome [5] | outcome [6] | outcome [7]

CC(=O)O[C@H]1C[C@@H]2CC[C@@]1(C)C2(C)C
inactive: outcome [1] | outcome [3] | outcome [8] | outcome [10] | outcome [5] | outcome [6]

Cc1c(C(=O)c2c[nH]n(C)c2=O)ccc(S(C)(=O)=O)c1C1=NOCC1
inactive: outcome [1] | outcome [2] | outcome [9] | outcome [5] | outcome [6]

CCCCCCCCCCOC(C)=O
inactive: outcome [1] | outcome [2] | outcome [4] | outcome [9] | outcome [5] | outcome [7]

CC(=O)c1cc(C)oc1C
inactive: outcome [1] | outcome [2] | outcome [4] | outcome [9] | outcome [5] | outcome [6] | outcome [7]

Cn1c(=O)c2c(ncn2CCO)n(C)c1=O
inactive: outcome [1] | outcome [2] | outcome [4] | outcome [9] | outcome [5] | outcome [6] | outcome [7]

CC(Oc1cc(Cl)ccc1Cl)C(=O)O (stereo not drawn)
inactive: outcome [1] | outcome [3] | outcome [4] | outcome [5]

CC(C)Nc1ccccc1
inactive: outcome [1] | outcome [2] | outcome [4] | outcome [9] | outcome [5] | outcome [6] | outcome [7]

CC1OCCC1=O (stereo not drawn)
inactive: outcome [1] | outcome [3] | outcome [9]
